Inconclusive results are not listed. A number with no mark means an inactive call. Active and inactive are the calls of the source. The call rests on the fitted dose curve; in most records, active means well fitted curve in the direction sought with a large enough effect; inconclusive means small, poorly fitted or top-dose-only effect, or another doubt; inactive means no such curve, though single readings can be large; an effect the other way counts as inactive or inconclusive.

For test [1], the target named is Cellular tumor antigen p53 (Homo sapiens) (UniProt P04637). In words: Primary qHTS for small molecule compounds that upregulate eGFP-tagged delta133p53alpha (in N-terminal) cells. (AID 2060322). Further: nearly all actives have a fitted effect of over 75% in size. Further: potency means the concentration at half of the fitted maximal effect.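 On activation: series mostly up to about 56 µM; 0% = DMSO vehicle and 100% = reference activator.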 Particulars: NCI-H358 eGFP-delta133p53alpha fluorescence, 24 h; activation: stronger effect = higher value. The method in brief:
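NCI-H358 cells pre-induced 24 h with 10 ng/ml doxycycline to express N-terminal eGFP-delta133p53alpha, then dosed 24 h at 37C without doxycycline; fixed, Hoechst-stained, GFP intensity by laser scanning cytometry, normalized to DMSO (0%) and 57.5 uM 5-azacytidine (100%).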
(Quantitative high-throughput screening tests each substance at several concentrations.)

Test [2] concerns the target Aldehyde dehydrogenase, mitochondrial (Homo sapiens) (UniProt P05091). In words: qHTS for Inhibitors of the Aldehyde Dehydrogenase Family (ALDH2) Primary screen (AID 2061308).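 Further: plate controls were vehicle for no effect and reference inhibitor for full effect; nearly all actives have a fitted effect of over 55% in size.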
The target in test [3] is Retinaldehyde dehydrogenase 3 (Homo sapiens) (UniProt P47895). In words: qHTS for Inhibitors of the Aldehyde Dehydrogenase Family (ALDH1A3) Primary screen (AID 2061315).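 Further: plate controls were DMSO vehicle for no effect and reference inhibitor for full effect.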

Chain of Cellular tumor antigen p53 (Homo sapiens) (P04637 whole entry, looked up): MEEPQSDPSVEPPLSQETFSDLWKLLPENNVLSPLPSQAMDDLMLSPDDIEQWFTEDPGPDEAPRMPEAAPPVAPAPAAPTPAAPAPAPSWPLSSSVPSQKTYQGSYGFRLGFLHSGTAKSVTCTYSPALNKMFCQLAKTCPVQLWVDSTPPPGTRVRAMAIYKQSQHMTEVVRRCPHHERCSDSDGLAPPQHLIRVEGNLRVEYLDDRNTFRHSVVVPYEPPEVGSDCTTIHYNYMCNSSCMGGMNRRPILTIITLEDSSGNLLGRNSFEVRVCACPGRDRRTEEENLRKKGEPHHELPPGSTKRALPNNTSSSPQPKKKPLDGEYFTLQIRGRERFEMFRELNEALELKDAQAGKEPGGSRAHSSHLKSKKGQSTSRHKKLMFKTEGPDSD

Take `Cc1cc(NC(=O)c2cccc(NC(=O)/C=C/CN(C)C)c2)ccc1Nc1nccc(-c2cccnc2)n1`: in test [1], the Potency is 26.9 µM (active). Besides, the Potency entry in test [2] and in test [3] was “inactive” each time.
For the molecule `CCCCCCc1cccc(NC(=O)[C@H](N)CCP(=O)(O)O)c1`, the activation in test [1] is 1%. Also, the Potency entry in test [2] and in test [3] was “inactive” throughout.
Regarding `COc1cc(NS(=O)(=O)c2ccc(N)cc2)nc(C)n1`, the activation in test [1] was -15.9%. The Potency result in test [2] and in test [3] was “inactive” each time.
`CC(C)C(NC(=O)c1ccc(O)cc1)C(=O)N1CCCC1C(=O)Nc1c(O)cccc1C(=O)O` (stereo not given): the activation in test [1] was -0.763%. The Potency result in test [2] and in test [3] was “inactive” throughout.
As to `C[C@@H]1O[C@@H](OC2C(CO)OC(OCC3OC(OC(=O)[C@]45CCC(C)(C)CC4C4=CCC6[C@@]7(C)CC[C@@H](O)[C@](C)(C(=O)O)C7CC[C@@]6(C)[C@]4(C)CC5)C(O)C(O)C3O)C(O)C2O)[C@H](O)[C@H](O)[C@H]1O` (stereo not given in full), in test [1], the activation is -3.82%. Also, the Potency result in test [2] and in test [3] was “inactive” each time.
